# The whole screen tested about 310,000 compounds, of which about 18,000 (5.8%) were called active. Where a call stands in place of a potency, no number is given. Roughly 22% stayed inconclusive and do not appear here. Calls come from the whole dose curve; as a rule, active = well fitted inhibition curve with a large enough effect; inconclusive = small, poorly fitted or top-dose-only effect, or another doubt; inactive = no such curve, though single readings can be large or run the other way. The full list was thinned out, with actives kept by preference.
# Assay: Primary qHTS for delayed death inhibitors of the malarial parasite plastid, 48 hour incubation
# Conditions: P. falciparum luciferase growth in erythrocytes; series mostly up to 28.7 µM
# Outline: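 In quantitative HTS format, infected erythrocytes bearing luciferase-reporter parasites were treated for a single generation at 37 C. Luminescence after adding detection reagent served as the growth measure.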
# Potency is the fitted concentration of half-maximal effect.
row,SMILES,Potency
1,CN(CC(=O)Nc1ccc(F)cc1)CC(=O)N1CCCCC1,inactive
2,CCCC(C)c1nnc(NC(=O)C2CC(=O)N(c3ccc(OCC)cc3)C2)s1 (stereo unspecified),inactive
3,O=C(Cc1cccs1)Nc1cccc(-c2nc3ccccc3[nH]2)c1,inactive
4,CC(=O)NC(Cc1c[nH]c2ccccc12)C(=O)NCCc1ccccc1 (stereo unspecified),inactive
5,O=S(=O)(Nc1cc(S(=O)(=O)N2CCOCC2)ccc1N1CCCC1)c1cccs1,inactive
6,N#Cc1cccc(NC(=O)C2CCCN(C(=O)c3ccc(Cl)cc3)C2)c1 (stereo unspecified),9.28 µM (active)
7,COCCCNC(=O)[C@H]1N2C(=O)c3ccccc3C2SC1(C)C (stereo partly specified),inactive
8,CCn1cc(CN2CCC(n3nccc3NC(=O)CCCc3ccccc3)CC2)c(C)n1,inactive
9,Cc1ccccc1CSCCNC(=O)c1ccc(Cl)c(S(=O)(=O)N2CCOCC2)c1,11.7 µM (active)
10,Cc1c(S(=O)(=O)NC(C)c2ccccc2)c(=O)n(C)c(=O)n1C (stereo unspecified),inactive
11,COC(=O)C1=C(c2ccc(F)cc2F)C[C@@H]2CC[C@H]1N2C(=O)NC1CC1,inactive
12,O=C(CSc1n[nH]c(=O)n1-c1ccccc1)Nc1ccccc1C(F)(F)F,inactive
13,CCC(=O)Nc1cccc(NC(=O)CSc2nnnn2C2CCCC2)c1,inactive
14,Cc1ccc(C(=O)Nc2ncccc2C)cc1S(=O)(=O)N1CCOCC1,inactive
15,CCN(c1ccccc1)S(=O)(=O)c1ccc(OCC(=O)N2CCCC2)cc1,9.28 µM (active)
16,CCCSc1nc2sc3c(c2c(=O)n1-c1ccc(OC)cc1)CCN(C)C3,7.38 µM (active)
17,CCN(CC)P(=O)(Oc1cccc(C)c1)N(CC)CC,inactive
18,CNC(=O)NC(=O)C(C)N1CCN(C/C=C/c2ccccc2)CC1 (stereo unspecified),inactive
19,COc1ccc(C(=O)NCc2nnc(SCC(=O)NC3=NCCS3)n2C)cc1,inactive
20,CN(Cc1cccs1)C(=O)CN1C(=O)c2ccccc2S1(=O)=O,inactive
21,COc1ccc(CNC(=O)C2CCN(S(C)(=O)=O)CC2)cc1,inactive
22,CCOC(=O)N1CCN(CCC(=O)Nc2cc(OC)ccc2OC)CC1,inactive
23,COc1ccc(C)cc1N(C(=O)Cn1nnc(-c2ccc(C)o2)n1)C(C(=O)NC1CCCC1)c1ccncc1 (stereo unspecified),5.22 µM (active)
24,Cc1cccc(NC(=O)c2nc[nH]c2C(=O)NCC(=O)OCc2ccccc2)c1,inactive
25,Cc1ccccc1NC(=O)c1cc(S(=O)(=O)Nc2cccc(C(=O)O)c2)ccc1Cl,inactive
26,Cc1onc(C(=O)NN)c1C(=O)N1CCN(C(c2ccccc2)c2ccccc2)CC1,5.86 µM (active)

row,SMILES,Potency
1,CC(OC(=O)CCCOc1ccccc1)C(=O)Nc1ccc(Cl)cn1 (stereo unspecified),inactive
2,CCc1ccc(-c2nn(-c3ccccc3)cc2CSC(=N)N)cc1,4.15 µM (active)
3,CNC(=O)CN1C(=O)NC(c2ccccc2)(c2ccccc2)C1=O,inactive
4,C#CCOCCOCCOCCNc1nc(N2CCN(C(=O)CCCCCCCCCCNC(=O)Cn3cc(CCCCCN)nn3)CC2)nc(N2CCN(C(=O)CCCCCCCCCCNC(=O)[C@H](CO)n3cc(CCCSC)nn3)CC2)n1,2.94 µM (active)
5,C[C@H](NC(=O)c1ccccc1Cl)C(=O)OCC(=O)N1CCN(c2ccccc2)CC1,inactive
6,COc1ccc(/C(C)=N\NC(=O)c2ccc(-c3ccccc3)cc2)c(F)c1,inactive
7,Cc1cccc(CCNS(=O)(=O)c2ccc3c(c2)NC(=O)CO3)c1,inactive
8,Cc1cc(C)c(C2C3=C(Nc4c2c(C)nn4-c2ccccn2)c2ccccc2C3=O)c(C)c1 (stereo unspecified),9.28 µM (active)
9,CN(C(=O)c1cccc(OC2CCN(S(=O)(=O)N(C)C)CC2)c1)C1CCOC1 (stereo unspecified),inactive
10,CCCCC1(C(=O)OCC)NC(c2ccc(O)cc2)C2C(=O)N(c3ccccc3)C(=O)C21 (stereo unspecified),inactive
11,Cc1cccc(C)c1NC(=S)N1CCCCCC1,inactive
12,O=C(NCCc1ccc(Cl)cc1)C1CCCN1C(=O)NCc1ccccc1 (stereo unspecified),inactive
13,COC(=O)c1c(C)[nH]c(C(=O)/C=C/c2ccc(Cl)cc2)c1C,4.65 µM (active)
14,CCOC(=O)c1c(-c2ccccc2)oc2ccc(OCC(N)=O)cc12,inactive
15,CCOc1ccccc1C(=O)NCCCn1ccnc1,inactive
16,CCN1CCN(C(c2cccnc2)c2cc(Cl)c3cccnc3c2O)CC1 (stereo unspecified),4.15 µM (active)
17,COC(=O)CCNc1ccc2c(c1)OCCO2,inactive
18,CCOC(=O)N1CCN(C(=O)CSc2nc(=O)n3cccc(C)c3n2)CC1,inactive
19,Cc1ccc(C(CNC(=O)Nc2ccccc2)N2CCN(C)CC2)cc1 (stereo unspecified),inactive
20,Clc1nc(NC2CCCC2)nc(N2CCOCC2)n1,inactive
21,CCn1c(SCC(=O)NC2CC2)nnc1-c1ccccc1OC,inactive
22,CCOC(=O)c1c(-c2ccccc2)oc2ccc(OCC(=O)NN)cc12,inactive
23,COCCN1CCN(C(=O)c2cc(COc3ccc(F)cc3Cl)on2)CC1,inactive
24,Cc1cccc2cc(CN(Cc3cccs3)C(c3nnnn3C3CCCC3)C(C)C)c(=O)[nH]c12 (stereo unspecified),2.62 µM (active)
25,COc1ccc(-c2nnc(SCc3cccnc3)o2)cc1,inactive
26,COc1ccc(/C(C)=N/NC(=O)c2ccc3nc[nH]c3c2)cc1,inactive

row,SMILES,Potency
1,CCOC(=O)C1CCN(C(=O)C2CCCN(S(=O)(=O)c3ccc(OC)c(Cl)c3)C2)CC1 (stereo unspecified),inactive
2,CCOc1ccc(N2CC(C(=O)NCc3ccccn3)CC2=O)cc1 (stereo unspecified),inactive
3,O=S(=O)(Nc1ccc(-c2ccc(N3CCOCC3)nn2)cc1)c1cc(Cl)ccc1Cl,inactive
4,CC(C)C[C@H](NC(=O)N1CC(=O)Nc2ccccc21)C(=O)N[C@H](Cc1ccccc1)C(=O)O,inactive
5,O=C(OCC(=O)N(CCc1ccccc1)Cc1ccccc1)c1ccccc1[N+](=O)[O-],inactive
6,CC(Cc1ccccc1)C(=O)N(C)Cc1ccccc1 (stereo unspecified),inactive
7,Cc1cccc(NC(=O)c2cccc(C(=O)Nc3cccc(C)c3C)n2)c1C,inactive
8,CCOc1ccc(/C=C/C(=O)N(CC)CC(=O)NCc2cccs2)cc1OC,inactive
9,Cc1ccccc1NC(=O)Cc1nc(COC(=O)c2cccnc2Cl)cs1,inactive
10,COc1ccc(-c2nnc(SCC(=O)Nc3cccnc3Cl)n2C)cc1,inactive
11,COc1ccc(CCN(C)CCN2C(=O)c3ccccc3C2=O)cc1OC,inactive
12,CCC1=C(OC(=O)N(CC)CC)N2C(=O)OC(=NCCc3c[nH]c4ccccc34)[C@]2(C)[C@H]2C1=CC[C@H]1C(=O)N(CC)C(=O)[C@H]12,9.28 µM (active)
13,COc1ccc(NC(=O)C2=C(C)NC(=O)NC2c2ccccc2[N+](=O)[O-])cc1 (stereo unspecified),inactive
14,Cc1cccc(C(=O)Nc2nnc(S(=O)(=O)N3CCCCCC3)s2)c1,inactive
15,O=c1c2c(nc3cc(-c4cccc(Cl)c4)[nH]n13)CCCC2,inactive
16,CCN1CCN(c2ccc(NC(=O)c3cnccn3)cc2)CC1,inactive
17,O=C(NC(=S)Nc1ccc(Cl)c(C(=O)O)c1)c1cncc(Br)c1,inactive
18,COc1ccc(-c2nnc(SC(C)C#N)o2)cc1 (stereo unspecified),inactive
19,Cc1ccc(NC(=O)CCCNC(=O)c2ccc(Cl)cc2)cc1S(=O)(=O)N1CCOCC1,inactive
20,Cc1nc2nc(SCC(=O)Nc3cccc(F)c3)[nH]c2cc1Br,inactive
21,CCN1C(=O)[C@H]2[C@@H](c3ccc(SC4CCCCC4)c(OC)c3)N[C@@](Cc3ccccc3)(C(=O)OC)[C@H]2C1=O,2.08 µM (active)
22,COc1ccc(OC)c(NC(=O)CCN2CCC(C)CC2)c1,inactive
23,COc1ccc(CCN2C(=O)c3[nH]nc(-c4ccccc4O)c3C2c2ccc(C)cc2)cc1OC (stereo unspecified),9.28 µM (active)
24,O=C(Nc1ccc(N2C(=O)c3cccc4cccc(c34)C2=O)cc1)c1ccc(N2CCCCC2)c([N+](=O)[O-])c1,inactive
25,O=C(NCc1cccnc1)c1cc(S(=O)(=O)N2CCOCC2)c(Cl)cc1Cl,inactive
26,O=C(Cn1nnc(-c2ccc3c(c2)OCO3)n1)NCc1ccco1,inactive

row,SMILES,Potency
1,CCn1c(CN2C(=O)CSc3ccccc32)n[nH]c1=S,inactive
2,CN(C(=O)c1ccccc1)c1nccnc1C#N,inactive
3,COC(=O)[C@@H](Cc1ccccc1)NC(=O)NCCc1ccccc1,inactive
4,COc1ccc(C2=NN(C(=O)CSc3nc(=O)n4ccc(C)cc4n3)C(c3ccc(C)cc3)C2)cc1 (stereo unspecified),9.28 µM (active)
5,CC(OC(=O)CN1C(=O)C2CCCCC2C1=O)C(=O)Nc1ncc(Cl)cc1Cl (stereo unspecified),inactive
6,CCCCc1nc2cc(C(=O)N3CCCCC3CCO)ccc2o1 (stereo unspecified),inactive
7,N#CC(C#N)=CN=c1ccn(Cc2ccc(Cl)cc2Cl)cc1,2.94 µM (active)
8,CC(C)c1ccc(NC(=O)COC(=O)c2ccc(CN3CCCC3=O)cc2)cc1,inactive
9,COc1cc(OC)cc(C(=O)NCCCn2ccnc2)c1,inactive
10,Cc1ccccc1N1CCN(S(=O)(=O)c2ccc3ccccc3c2)CC1,inactive
11,Oc1ccc(N=Cc2c(O)ccc3ccccc23)cc1,9.28 µM (active)
12,NC(=O)COc1ccccc1C(=O)NC12CC3CC(CC(C3)C1)C2,inactive
13,Nc1nc(NCc2ccccc2)n(-c2ccccc2)n1,inactive
14,Cc1ccc(NC(=O)OCCNC(=O)c2ccncc2)cc1,inactive
15,COc1ccc(-c2n[nH]c(C)c2-c2ccccc2OC)c(O)c1,9.28 µM (active)
16,CCOC(=O)c1cccc(NC(=O)CN2C(=O)C3CC=CCC3C2=O)c1 (stereo unspecified),inactive
17,CN(C)CCCNc1c2c(c(C#N)c3nc4ccccc4n13)CCC2,inactive
18,CCNC(=O)c1ccc(OCC(=O)Nc2ccc(F)cc2)c(OC)c1,inactive
19,COC(=O)C1(C)NC(c2ccc(C)cc2)C2C(=O)N(c3ccc(F)cc3)C(=O)C21 (stereo unspecified),inactive
20,CCOCCCNc1c(CC)c(C)c(C#N)c2nc3ccccc3n12,3.29 µM (active)
21,CCCc1cc(=O)oc2c(C)c(OCC(=O)NCc3ccccn3)ccc12,inactive
22,COc1ccc(C(=O)Nc2cccnc2)cc1C(=O)Nc1cccnc1,inactive
23,O=C(O)c1ccc(N/N=C/c2cn(-c3ccccc3)nc2-c2cccs2)cc1,0.828 µM (active)
